Reference: PubChem BioAssay (EPA / NIEHS)
Activity calls are given as the source filed them. The calls were made as follows: active = hit-call score of the fitted dose curve at least 0.9, where 1 is the maximum; inactive = score below 0.9.

Legend:
[1] = APR_HepG2_StressKinase_1hr: Apredica 1-hour HepG2 Assay for Stress Kinase (AID 2282906); conditions: HepG2 stress kinase (phospho-c-Jun) imaging, actives raise or lower the signal
How it was run: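 High-content imaging of phospho-c-Jun immunostaining (with Hoechst nuclear identification) after a 1 h exposure of HepG2 cells to 10 concentrations from 0.39 to 200 uM, final DMSO 0.5%. Fitted bidirectionally against DMSO.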

[2] = APR_HepG2_NuclearSize_24hr: Apredica 24-hour HepG2 Assay for Nuclear Size (AID 2282907); conditions: high-content imaging, actives raise or lower the signal
How it was run: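 Nuclear size from Hoechst 33342-stained, formaldehyde-fixed HepG2 nuclei imaged by high-content microscopy, after 24 h dosing at ten concentrations from 0.39 to 200 uM in 0.5% DMSO; gain or loss relative to DMSO baseline.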

[3] = APR_HepG2_CellLoss_24hr: Apredica 24-hour HepG2 Assay for Cell Loss (AID 2282908); conditions: high-content imaging;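 as to AC50: fit in both directions so a hit may be cell loss or gain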
How it was run: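 Nuclei stained with Hoechst 33342 after formaldehyde fixation (3.7%) were imaged at 20x to count cells. Exposure lasted 24 hr, at ten concentrations from 0.39 to 200 uM in duplicate, with 0.5% v/v DMSO. Fit bidirectional, relative to DMSO.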

[4] = APR_HepG2_MicrotubuleCSK_24hr: Apredica 24-hour HepG2 Assay for Microtubule CSK Stabilty (AID 2282909); conditions: HepG2 microtubule cytoskeleton imaging, actives raise or lower the signal
How it was run: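 Fixed HepG2 cells were stained for alpha-tubulin and imaged after 24 hr exposure to ten concentrations spanning 0.39–200 uM in 0.5% DMSO. Signal change was fitted in both directions relative to DMSO; taxol was the positive control.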

[5] = APR_HepG2_MitoticArrest_24hr: Apredica 24-hour HepG2 Assay for Mitotic Arrest (AID 2282910); conditions: high-content imaging, actives raise or lower the signal
How it was run: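 Treatment lasted 24 hr in the human HepG2 line at 0.39–200 uM, solvent held at 0.5% DMSO. Fixed cells were stained with Hoechst 33342 and anti-phospho-histone H3, imaged at 20x, and analysed by gain- or loss-of-signal fitting against DMSO.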

[6] = APR_HepG2_MitoMembPot_24hr: Apredica 24-hour HepG2 Assay for Mitochondrial Membrane Potential (AID 2282911); conditions: imaging, actives raise or lower the signal
How it was run: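 HepG2, 24 hr dosing, 10 concentrations 0.39–200 uM, 0.5% DMSO final. Live-cell MitoTracker Red CMXRos 250 nM 30 min, then 3.7% formaldehyde fix. HCS fluorescence imaging, 20x; bidirectional fit vs DMSO baseline.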

[7] = APR_HepG2_p53Act_24hr: Apredica 24-hour HepG2 Assay for p53 Activation (AID 2282913); conditions: high-content imaging, actives raise or lower the signal;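 also: p53 protein immunofluorescence averaged per cell in HepG2 with Hoechst nuclei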
How it was run: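 Read-out: Cy5 immunofluorescence for p53 in fixed, permeabilized HepG2, imaged by HCS with Hoechst-defined nuclei. Dosing was 24 hr at 0.39–200 uM in 0.5% DMSO. Curves were fitted bidirectionally relative to DMSO.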

[8] = APR_HepG2_CellCycleArrest_72hr: Apredica 72-hour HepG2 Assay for Cell Cycle Arrest (AID 2282914); conditions: high-content imaging, actives raise or lower the signal
How it was run: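 HepG2, 72 hr exposure, 10-point 0.39–200 uM, duplicate, 0.5% DMSO final. Fix 3.7% formaldehyde 30 min RT, Triton X-100 0.5%, Hoechst 33342 2 ug/mL. ArrayScan 20x, six fields/well; DNA content per nucleus; bidirectional fit vs DMSO.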

[9] = APR_HepG2_CellLoss_72hr: Apredica 72-hour HepG2 Assay for Cell Loss (AID 2282915); conditions: high-content imaging
How it was run: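 HepG2 cells were exposed for 72 hr to compounds at 0.39–200 uM (ten concentrations, duplicate) in 0.5% v/v final DMSO. Nuclei were stained with Hoechst 33342 after 3.7% formaldehyde fixation, imaged at 20x, and counted; fits bidirectional versus DMSO.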

[10] = APR_HepG2_MitoMass_24hr: Apredica 24-hour HepG2 Assay for Mitochondrial Mass (AID 2282912); conditions: high-content imaging, actives raise or lower the signal
How it was run: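 Endpoint is MitoTracker Red CMXRos (250 nM, 30 min, pre-fixation) intensity from 20x high-content imaging, nuclei located by Hoechst. Human HepG2 cells received ten concentrations from 0.39 to 200 uM in 0.5% DMSO for 24 hr, duplicate wells. Bidirectional fit relative to DMSO.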

Measured: AC50

CC(=NC#N)N(C)Cc1ccc(Cl)nc1
not listed: [10]
inactive: all other assays above

CCCOCC(=Nc1ccc(Cl)cc1C(F)(F)F)n1ccnc1
active: [9] 100 µM
not listed: [10]
inactive: all other assays above

CCCSP(=O)(OCC)Oc1ccc(Br)cc1Cl (configuration not stated)
active: [3] 108 µM | [4] 113 µM | [9] 114 µM
not listed: [1] | [10]
inactive: all other assays above

Nc1nc(N)nc(NC2CC2)n1
not listed: [1] | [10]
inactive: all other assays above

CON=C(C(=O)OC)c1ccccc1CON=C(C)c1cccc(C(F)(F)F)c1
active: [6] 1.07 µM | [9] 3.36 µM
not listed: [1] | [10]
inactive: all other assays above

CC[C@H](C)[C@H]1O[C@]2(C=C[C@@H]1C)C[C@@H]1C[C@@H](C/C=C(\C)[C@@H](O[C@H]3C[C@H](OC)[C@@H](O[C@H]4C[C@H](OC)[C@@H](NC)[C@H](C)O4)[C@H](C)O3)[C@@H](C)/C=C/C=C3\CO[C@@H]4[C@H](O)C(C)=C[C@@H](C(=O)O1)[C@]34O)O2
active: [3] 2.55 µM | [4] 12.6 µM | [5] 12.7 µM | [10] 8.64 µM
not listed: [1]
inactive: all other assays above

O=C(O)c1cc(Oc2ccc(C(F)(F)F)cc2Cl)ccc1[N+](=O)[O-]
not listed: [1] | [7]
inactive: all other assays above

CC(COc1ccc(Oc2ccccc2)cc1)Oc1ccccn1 (configuration not stated)
active: [6] 65.7 µM | [8] 87 µM | [9] 49.2 µM
not listed: [1] | [10]
inactive: all other assays above

CCOP(=S)(OCC)Oc1cc(C)nc(C(C)C)n1
not listed: [1]
inactive: all other assays above

CCOC(=O)CC(SP(=O)(OC)OC)C(=O)OCC (configuration not stated)
not listed: [1] | [10]
inactive: all other assays above

CCCSP(=O)(OCC)SCCC
not listed: [1] | [7] | [10]
inactive: all other assays above

CCc1cnc(C2=NC(C)(C(C)C)C(=O)N2)c(C(=O)O)c1 (configuration not stated)
not listed: [1] | [7] | [10]
inactive: all other assays above

S=C1NCCN1
not listed: [1] | [10]
inactive: all other assays above

CCNc1nc(Cl)nc(NC(C)(C)C#N)n1
not listed: [1]
inactive: all other assays above

CCOP(=O)(OCC)Oc1cc(C)nc(C(C)C)n1
not listed: [1] | [10]
inactive: all other assays above

CCCCN(CC)c1c([N+](=O)[O-])cc(C(F)(F)F)cc1[N+](=O)[O-]
active: [6] 71.9 µM | [8] 108 µM | [9] 84.6 µM
not listed: [1]
inactive: all other assays above

COc1cccc(C(=O)NN(C(=O)c2cc(C)cc(C)c2)C(C)(C)C)c1C
not listed: [1] | [10]
inactive: all other assays above

O=[N+]([O-])c1cc(C(F)(F)F)c(Cl)c([N+](=O)[O-])c1Nc1ncc(C(F)(F)F)cc1Cl
active: [3] 49.5 µM | [4] 1.14 µM | [8] 0.676 µM | [9] 1.33 µM
inactive: [2] | [5] | [6] | [10]

COc1ccc(C(=CC(=O)N2CCOCC2)c2ccc(Cl)cc2)cc1OC
active: [6] 8.19 µM | [9] 31.1 µM
not listed: [1] | [10]
inactive: all other assays above

COP(=O)(OC)OC(Br)C(Cl)(Cl)Br (configuration not stated)
active: [3] 45 µM | [4] 34.1 µM | [5] 34.2 µM | [9] 29.7 µM
inactive: [2] | [6] | [10] | [8]

CCOP(=S)(OCC)SCCSCC
not listed: [1]
inactive: all other assays above

CSc1nnc(C(C)(C)C)c(=O)n1N
not listed: [1] | [10]
inactive: all other assays above

CC(C)=CC1C(C(=O)OCN2C(=O)C3=C(CCCC3)C2=O)C1(C)C (configuration not stated)
active: [3] 109 µM | [4] 105 µM | [9] 100 µM
not listed: [1] | [10]
inactive: all other assays above

CN(C)NC(=O)CCC(=O)O
not listed: [1] | [10]
inactive: all other assays above

CCc1cccc(C)c1N(C(=O)CCl)C(C)COC (configuration not stated)
active: [9] 106 µM
not listed: [1] | [10]
inactive: all other assays above

CSC1=N[C@@](C)(c2ccccc2)C(=O)N1Nc1ccccc1
active: [4] 43.3 µM | [9] 12.2 µM
not listed: [1] | [10]
inactive: all other assays above

CCCCOC(=O)c1ccccc1C(=O)O
not listed: [1] | [10]
inactive: all other assays above

CN1COCN(Cc2cnc(Cl)s2)C1=N[N+](=O)[O-]
not listed: [1] | [10]
inactive: all other assays above

CN(C)C(=O)Nc1cccc(C(F)(F)F)c1
not listed: [1]
inactive: all other assays above

C=C(C)[C@H]1Cc2c(ccc3c2O[C@@H]2COc4cc(OC)c(OC)cc4[C@@H]2C3=O)O1
active: [3] 15.7 µM | [6] 0.295 µM | [8] 0.283 µM | [9] 12.8 µM
inactive: [2] | [4] | [5]

Cc1cc(C2CC2)nc(Nc2ccccc2)n1
active: [3] 60.5 µM | [4] 98.6 µM | [9] 75.7 µM
not listed: [1]
inactive: all other assays above

C#CCC1=C(C)C(OC(=O)C2C(C=C(C)C)C2(C)C)CC1=O (configuration not stated)
active: [3] 89.4 µM | [8] 104 µM
not listed: [1]
inactive: all other assays above

CC1(C(=O)Nc2ccc(O)c(Cl)c2Cl)CCCCC1
active: [4] 94 µM | [9] 71.2 µM
not listed: [1] | [10]
inactive: all other assays above

CCC(CC)Nc1c([N+](=O)[O-])cc(C)c(C)c1[N+](=O)[O-]
active: [6] 84.3 µM | [9] 108 µM
not listed: [1]
inactive: all other assays above

CNc1cnn(-c2cccc(C(F)(F)F)c2)c(=O)c1Cl
not listed: [1] | [10]
inactive: all other assays above

COP(=O)(OC)SCn1c(=O)oc2cc(Cl)cnc21
inactive: [2] | [5] | [6] | [7]
active: [3] 32.9 µM | [4] 30.2 µM | [8] 47.4 µM | [9] 37.8 µM

CCCCOC(=O)[C@@H](C)Oc1ccc(Oc2ccc(C#N)cc2F)cc1
active: [9] 99.2 µM
not listed: [1]
inactive: all other assays above

Cc1ccn2nc(S(=O)(=O)Nc3c(F)cccc3F)nc2n1
not listed: [1] | [7] | [10]
inactive: all other assays above
